The source of these data is PubChem BioAssay.

Assay [1] can be described thus: liver-stage malaria parasite growth inhibition, primary screen, cell-based, HepG2, luciferase luminescence, HepG2 viability (AID 624349).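 Note: 100% = mean of DMSO negative control wells on the same plate.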 To be noted: P. berghei liver stage in HepG2, luciferase luminescence, concentration not given here; parasite load remaining: stronger effect = lower value; viability: measured here: HepG2 viability without parasites.
Assay [2] is described as follows: stimulators of nuclear beta-catenin in C2C12, primary screen, imaging, WNT3A-conditioned medium, mouse C2C12, NPC library (AID 1117326; in the data active = nuclear beta-catenin stimulation mostly above about 4.2%, no sharp cut-off; inactive = mostly below about 10%). To be noted: stronger effect = higher value.
Assay [3] in a line: stimulators of insulin release from INS-1E, primary screen, cell-based, 5 mM glucose, NPC library (AID 1117329;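 active = compound raises insulin release from rat beta cells at 5 mM glucose, no numeric limit stated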). To be noted: rat INS-1E insulin secretion, at 10 µM, stronger effect = higher value.
Assay [4] can be described thus: growth inhibition of GSK3B-pretreated HCT116 cells – cell-based, CellTiter-Glo, 0.2 to 20 µM (AID 1117336;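 active = compounds lowering colon cancer cell viability after pretreatment blocking the GSK3B kinase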). The settings on record: HCT116 viability after GSK3B inhibitor, at 20 µM, stronger effect = higher value. On the technique in general: ATP-based viability assays read luminescence as a measure of living cells.
Assay [5] is described as follows: inhibition of endothelial tube formation, primary screen, imaging, VEGF stimulated, CD31 staining, tube area, NPC library (AID 1117340;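 active = compound that reduces growth-factor-driven endothelial tube area in a mixed cell culture, no cutoff stated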). To be noted: VEGF-stimulated ADSC/ECFC co-culture, at 10 µM, stronger effect = higher value.
Assay [6] is described as follows: glucagon-like peptide 1 release enhancers, primary assay, NCI-H716 cell line, NPC library (AID 1117341;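 active = compound raises GLP1 secretion from the human gut endocrine cells, with no numeric limit stated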). The settings on record: NCI-H716 cells, at 10 µM, stronger effect = higher value.
Assay [7] is described as follows: HCT116 colon cancer cell growth inhibition, primary screen, CellTiter-Glo luminescence, NPC library (AID 1117342;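 active = compounds that lower survival of HCT116 colon cancer cells in the luminescence readout, no numeric limit stated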). To be noted: at 20 µM (top of the series).
A short description of assay [8]: CellTiter-Glo luminescent readout of SW480 viability loss, NPC library primary (AID 1117343;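 active = compounds that lower viability of the colon cancer cells in the luminescence readout, with no numeric limit stated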). The settings on record: CellTiter-Glo luminescence; at 20 µM (top of the series).
Assay [9] in a line: decreased DLD-1 cellular survival, CellTiter-Glo luminescent readout, NPC compound collection, primary HTS (AID 1117346;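 active = compounds that lower survival of DLD-1 colon cancer cells in the luminescence readout, no cutoff given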). The settings on record: DLD-1 viability, CellTiter-Glo luminescence; at 20 µM (top of the series).
Assay [10] deals with 6-phosphogluconate dehydrogenase, decarboxylating (Homo sapiens) (UniProt P52209). As to the kind of experiment: 6PGD enzyme inhibitors, primary screen, biochemical, human, recombinant enzyme, NADPH absorbance (AID 1159550;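 active = at least 20% inhibition of 6-phosphogluconate dehydrogenase activity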). To be noted: recombinant 6PGD, NADPH absorbance 341 nm; at 10 µM; stronger effect = higher value.

Several values for one entry are separate records, joined by “and”; a condition that tells them apart may be missing. Identical values can stand only once. Activity calls are given as the source filed them. Cut-off read from the data, not from the text of the source, unless noted: active = parasite load remaining mostly below about 12% (no sharp cut-off); inactive = mostly above about 10%.

6-phosphogluconate dehydrogenase, decarboxylating (Homo sapiens), sequence (P52209 whole entry, looked up): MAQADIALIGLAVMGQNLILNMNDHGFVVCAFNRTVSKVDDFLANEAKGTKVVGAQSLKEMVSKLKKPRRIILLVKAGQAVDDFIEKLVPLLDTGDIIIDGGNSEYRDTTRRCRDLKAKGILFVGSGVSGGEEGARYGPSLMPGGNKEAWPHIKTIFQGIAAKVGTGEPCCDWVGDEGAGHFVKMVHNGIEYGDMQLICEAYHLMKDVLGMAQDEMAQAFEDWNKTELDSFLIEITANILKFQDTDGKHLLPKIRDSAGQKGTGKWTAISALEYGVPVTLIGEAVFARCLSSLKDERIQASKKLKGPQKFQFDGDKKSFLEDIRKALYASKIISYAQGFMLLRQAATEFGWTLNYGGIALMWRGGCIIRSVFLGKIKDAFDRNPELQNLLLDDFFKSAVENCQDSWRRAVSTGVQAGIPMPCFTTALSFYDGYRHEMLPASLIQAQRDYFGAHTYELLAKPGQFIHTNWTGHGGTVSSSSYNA

Turning to `CCCCOc1ccc(CC(=O)NO)cc1`, in [1], the parasite load remaining was 13.5% (inactive) and 151% (inactive) and 84.2% (inactive). Further, in [1], the viability (commonly a read-out of living cells in per cent, often relative to untreated cells) is 47.8% and 71.4% and 91%. Further, the nuclear beta-catenin stimulation in assay [2] (at 10 µM) is 0% (inactive); in assay [2] (stimulation, at 2 µM) it was 0.3%. Besides, the insulin secretion stimulation in [3] was 10.6% (inactive). Also, in assay [4], the viability decrease was 24.3% (inactive). The tube area decrease in [5] is -1.4% (inactive). Besides, the GLP1 secretion stimulation in assay [6] was -1.1% (inactive). In [7], the inhibition of viability was 12.7% (inactive). Also, the results for the viability decrease (inhibition) in [8] and in [9] were 35.2% (inactive) and 11.6% (inactive), respectively. In addition, the inhibition (usually the relative decrease from the control value, in per cent) in assay [10] is -6.77% (inactive).
For the molecule `Cc1cc(C)cc(OCC2CNC(=O)O2)c1` (configuration not stated), in [1], the parasite load remaining is 135% (inactive) and 58.1% (inactive). Further, the viability in [1] is 90% and 111%. The nuclear beta-catenin stimulation in [2] (at 10 µM) was -0.1% (inactive); in assay [2] (stimulation, at 2 µM) it was 0.2%. For the same molecule, the insulin secretion stimulation in assay [3] was -0.5% (inactive). For the same molecule, the viability decrease in [4] was 4.3% (inactive). Besides, the tube area decrease in assay [5] is 12.5% (inactive). The GLP1 secretion stimulation in assay [6] is -1.5% (inactive). The inhibition of viability in [7] is 3.1% (inactive). For the same molecule, the viability decrease (inhibition) in assay [8] was 13.1% (inactive); in [9] it was 6% (inactive). In addition, the inhibition in assay [10] is 3.16% (inactive).
In the case of `OC[C@H]1O[C@@H](Oc2ccc(O)cc2)[C@H](O)[C@@H](O)[C@@H]1O`, in assay [1], the parasite load remaining is 102% (inactive). In addition, the viability in assay [1] amounted to 72.2%. In addition, the nuclear beta-catenin stimulation in [2] (at 10 µM) was -2.1% (inactive); in [2] (stimulation, at 2 µM) it was 1%. For the same molecule, the insulin secretion stimulation in assay [3] is -0.6% (inactive). Also, the viability decrease in assay [4] was -2.2% (inactive). Further, the tube area decrease in assay [5] was 1% (inactive). Besides, in assay [6], the GLP1 secretion stimulation was -2.9% (inactive). In addition, in [7], the inhibition of viability was -1.8% (inactive). Besides, the viability decrease (inhibition) was 2.3% (active) in assay [8] and -10.8% (inactive) in [9]. In addition, the inhibition in assay [10] is 17.9% (inactive).
Take `C[C@@H]1C[C@H]2[C@@H]3C[C@H](F)C4=CC(=O)C=C[C@]4(C)[C@@]3(F)[C@@H](O)C[C@]2(C)[C@@]1(O)C(=O)CO`: the parasite load remaining in [1] is 102% (inactive). For the same molecule, in assay [1], the viability stood at 99.8%. For the same molecule, the nuclear beta-catenin stimulation in assay [2] (at 10 µM) is -0.8% (inactive); in [2] (stimulation, at 2 µM), 0.3%. In assay [3], the insulin secretion stimulation was 2.8% (inactive). The viability decrease in [4] is -29.3% (inactive). Also, in assay [5], the tube area decrease was -2.9% (inactive). Further, the GLP1 secretion stimulation in [6] is -2.9% (inactive). In [7], the inhibition of viability is 4.83% (inactive). The viability decrease (inhibition) in assay [8] is -11.5% (inactive); in assay [9], -9.6% (inactive). In addition, the inhibition in assay [10] is 8.65% (inactive).
As to `CCOC(=O)n1ccn(C)c1=S`, the parasite load remaining in assay [1] was 106% (inactive) and 140% (inactive) and 85.8% (inactive). Besides, the viability in assay [1] is 108% and 84.5% and 77.4%. Also, the nuclear beta-catenin stimulation is 0.6% (inactive) in [2] (at 10 µM) and -0.4% in assay [2] (stimulation, at 2 µM). In addition, the insulin secretion stimulation in assay [3] was 0.6% (inactive). Moreover, the viability decrease in assay [4] is -40.3% (inactive). Moreover, the tube area decrease in assay [5] was 10.6% (inactive). Further, in assay [6], the GLP1 secretion stimulation was 0.3% (inactive). Also, the inhibition of viability in [7] was -5.63% (inactive). For the same molecule, the viability decrease (inhibition) in assay [8] was 6.5% (inactive); in assay [9] it was 5.3% (inactive). In addition, the inhibition in [10] was 2.95% (inactive).
On to `O=C(O)c1ccc(S(=O)(=O)N(Cl)Cl)cc1`, for which, in assay [1], the parasite load remaining was 101% (inactive) and 53.6% (inactive). In assay [1], the viability was 75.7% and 97.7%. The nuclear beta-catenin stimulation is 0.3% (inactive) in assay [2] (at 10 µM) and 1.7% in assay [2] (stimulation, at 2 µM). Further, the insulin secretion stimulation in [3] is 1.2% (inactive). For the same molecule, the viability decrease in assay [4] is -8.9% (inactive). The tube area decrease in [5] is -29.4% (inactive). Besides, the GLP1 secretion stimulation in assay [6] was 0% (inactive). In assay [7], the inhibition of viability is 8.13% (inactive). The viability decrease (inhibition) is 16.9% (inactive) in assay [8] and -6.9% (inactive) in assay [9]. In [10], the inhibition was 13.4% (inactive).
